Source: PubChem (National Center for Advancing Translational Sciences (NCATS))
The list is not random: actives were taken first. Their share in the collection is about 19%.
TDP1 cell noCPT = qHTS for Inhibitors of human tyrosyl-DNA phosphodiesterase 1 (TDP1): qHTS in cells in absence of CPT; DT40 Tdp1-/- hTDP1 cells, no CPT, ATP luminescence, 48 h; Potency, µM (highest dose often 46.2 µM), most hits filed as inhibitors; hit rate 15% among 420,000; also: nearly all actives have a fitted effect of over 55% in size
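Luminescent ATP content (CellTiter-Glo) served as the growth readout. Knockout chicken DT40 cells expressing human TDP1 were exposed to compounds without camptothecin for a minimum 48 hr at 37 °C.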
ELG1 repair inh = qHTS screen for small molecules that inhibit ELG1-dependent DNA repair in human embryonic kidney (HEK293T) cells expressing luciferase-tagged ELG1. HEK293T ELG1-luciferase reporter, luminescence, 16 h; DNA damage induced by 5-fluorouridine. Potency, µM (doses to about 46.1 µM), usual class: inhibitors. hit rate 2.3% among 330,000. AID 504467, 2011; also: nearly all actives have a fitted effect of over 55% in size
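Luminescence from the luciferase reporter, measured 30 min after ONE-Glo reagent at room temperature, was the read-out. Beforehand, 2,000 cells per well were exposed for 16 hr at 37 °C to 5-fluorouridine together with compound or vehicle.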
TDP1 cell CPT = qHTS for Inhibitors of human tyrosyl-DNA phosphodiesterase 1 (TDP1): qHTS in cells in presence of CPT. chicken DT40 Tdp1-/-;hTDP1 cells + 20 nM CPT, ATP luminescence, 48 h. Potency, µM (top dose mostly 46.2 µM), hits mostly inhibitors. hit rate 12% among 420,000. AID 686979, 2013; also: nearly all actives have a fitted effect of over 55% in size
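Chicken DT40 Tdp1-/- cells complemented with human TDP1, 400 cells/well, exposed to compounds plus 20 nM camptothecin for at least 48 h at 37 C; viability read as ATP content by CellTiter-Glo luminescence.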
HT1080 IDH1KD tx = qHTS for induction of synthetic lethality in tumor cells producing 2HG: qHTS for the HT-1080-IDH1KD cell line | HT-1080 IDH1 knockdown viability, ATP luminescence, 48 h | Potency, µM (titrated, usually from 46.1 µM), most hits filed as cytotoxic | hit rate 2% among 360,000
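After a 2 h attachment period, IDH1KD HT-1080 cells took pin-transferred compound for 48 h at 37 °C; ATP-based luminescence after 10 min room-temperature reagent incubation reported viability.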
HT1080NT lethal = qHTS for induction of synthetic lethality in tumor cells producing 2HG: qHTS for the HT-1080-NT fibrosarcoma cell line; hit rate 1.6% among 360,000; HT-1080-NT fibrosarcoma viability, CellTiter-Glo ATP luminescence, 48 h; AID 686970, 2013; Potency, µM (doses to about 46.1 µM), hits mostly cytotoxic;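 also: NT is the 2HG producing partner of a matched IDH1 knockdown line; nearly all actives have a fitted effect of over 55% in size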
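Read-out is CellTiter-Glo luminescence after 10 minutes at room temperature, following 48 hours' compound treatment of HT-1080-NT cells (750 cells/well, RPMI, 5% FBS, 37 degrees C).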
IL1B secr inh = qHTS for Inhibitors of Inflammasome Signaling: IL-1-beta AlphaLISA Primary Screen; THP-1 LPS/ATP IL-1B secretion, AlphaLISA, 16 h; active compounds read low; activity change, % at 57.5 µM; hit rate 4.7% among 360,000; AID 743279, 2014; in the data active = activity change below about -50%; inconclusive = mostly about -30% to -49%
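Secreted IL-1B measured by AlphaLISA bead assay after 16 h compound exposure of THP-1 cells; compounds (final up to 57.5 uM) added 1 h before LPS (250 ng/mL) and ATP (1.25 mM) stimulation; lower signal means less secretion.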
Of the large screens only hits and unclear results are named; the others gave an inactive call; ! = not active in a repeat. Unless noted, calls follow the shape of the dose curve; as a rule, active = well fitted curve in the direction sought with a large enough effect; inconclusive = small, poorly fitted or top-dose-only effect, or another doubt; inactive = no such curve, though single readings can be large; an effect the other way counts as inactive or inconclusive.

CN(Cc1ccccc1)C(=O)C1CCN(S(=O)(=O)c2ccc3c(c2)oc(=O)n3C)CC1	none (no result: ELG1 repair inh, HT1080 IDH1KD tx, HT1080NT lethal, IL1B secr inh)
COc1ccc(/C=N\NC(=O)c2ccccc2Br)cc1COc1ccc(F)cc1	TDP1 cell noCPT 18.4µM, TDP1 cell CPT inconclusive
O=C(Nc1nc2ccc(Cl)cc2s1)C1CC1	TDP1 cell noCPT inconclusive (no result: ELG1 repair inh)
CCOc1ccc(S(=O)(=O)N2CCOCC2)cc1NC(=O)CCOc1ccc(C(C)(C)C)cc1	TDP1 cell noCPT inconclusive, TDP1 cell CPT inconclusive
COc1ccccc1NS(=O)(=O)c1ccc(N/N=C/c2ccccc2OCC(=O)O)c([N+](=O)[O-])c1	none
CCNc1ccc(C(=O)OCC)cc1NC(=O)c1cccc(N(C)C)c1	TDP1 cell noCPT 2.59µM, ELG1 repair inh inconclusive, TDP1 cell CPT 3.26µM, HT1080 IDH1KD tx inconclusive, HT1080NT lethal 1.78µM
Oc1cccc(/C=N/Nc2cccc3cccnc23)c1	TDP1 cell noCPT inconclusive, ELG1 repair inh inconclusive, TDP1 cell CPT inconclusive, HT1080 IDH1KD tx inconclusive, HT1080NT lethal inconclusive, IL1B secr inh -74.6
Cc1occc1C(=O)N1CCC2(CCCN(Cc3ccc(F)c(F)c3)C2)C1 (stereo unspecified)	TDP1 cell noCPT 16µM, TDP1 cell CPT 15µM
Cn1cc(/C(Cc2ccccc2)=N\O)c2ccccc21	TDP1 cell noCPT 16µM, TDP1 cell CPT 23µM
CC(=O)c1c(C)[nH]c(C(=O)Nc2cccc(C)n2)c1C	ELG1 repair inh inconclusive
COC(=O)c1c(-c2cccs2)csc1NC(=O)c1cccnc1	TDP1 cell noCPT 15µM, ELG1 repair inh inconclusive, TDP1 cell CPT 16µM, IL1B secr inh -65
O=C(CNC(=O)c1ccc([N+](=O)[O-])cc1)c1ccccc1	ELG1 repair inh inconclusive
Cc1cc(C(=O)CCl)c(C)n1Cc1ccco1	TDP1 cell noCPT 2.6µM, ELG1 repair inh inconclusive, TDP1 cell CPT 2.6µM, HT1080 IDH1KD tx inconclusive, HT1080NT lethal inconclusive, IL1B secr inh -97
COc1ccc2cc(C(=O)N/N=C/c3cc(OC)c(OC)c(OC)c3)[nH]c2c1	ELG1 repair inh inconclusive, IL1B secr inh inconclusive
CCCc1ccc(OC(=O)c2sc3ncn(Cc4cccc(F)c4)c(=O)c3c2C)cc1	TDP1 cell noCPT inconclusive (no result: ELG1 repair inh, HT1080 IDH1KD tx, HT1080NT lethal, IL1B secr inh)
CCn1c2ccccc2c2cc(/C=C(/C#N)C(N)=S)ccc21	TDP1 cell noCPT 16µM, TDP1 cell CPT inconclusive (no result: ELG1 repair inh)
O=[N+]([O-])c1ccc(CSC2=NCCS2)cc1	none
CCSC(N)=Nc1ccc(C(F)(F)F)cc1	TDP1 cell noCPT inconclusive (no result: ELG1 repair inh, IL1B secr inh)
CN1CC(=O)Nc2cc(C(=O)O)ccc21	none (no result: ELG1 repair inh, HT1080 IDH1KD tx, HT1080NT lethal, IL1B secr inh)
Nn1cnc2c([nH]c3ccccc32)c1=O	none
COCCn1c(=S)[nH]c2cc(C(=O)N3CCCC(C)C3)ccc2c1=O (stereo unspecified)	TDP1 cell noCPT inconclusive, ELG1 repair inh inconclusive, TDP1 cell CPT 25.9µM
Cc1ccc2nc(-c3ccc(NC(=O)COC(=O)c4ccco4)cc3)sc2c1	TDP1 cell noCPT inconclusive, ELG1 repair inh inconclusive, HT1080 IDH1KD tx inconclusive, HT1080NT lethal inconclusive, IL1B secr inh -50.6
Cc1ccc(S(=O)(=O)N2CCOCC2)cc1NC(=O)COC(=O)COc1cccc2c1OC(C)(C)C2	none
COC(=O)c1ccccc1NC(=O)c1cc2cc(C)ccc2n1C	TDP1 cell noCPT 5.8µM, TDP1 cell CPT 6.5µM (no result: ELG1 repair inh, HT1080 IDH1KD tx, HT1080NT lethal, IL1B secr inh)
CCOC(=O)C1CCN(Cc2ccc(OC)c(OCc3ccccc3)c2)CC1	TDP1 cell noCPT 18.4µM, TDP1 cell CPT 13µM
COc1ccc(C2C=C(c3ccccc3)Nc3nc(NC(=O)/C=C/c4ccc(Cl)cc4)nn32)cc1 (stereo unspecified)	TDP1 cell noCPT 11.6µM, TDP1 cell CPT 14.6µM (no result: ELG1 repair inh, HT1080 IDH1KD tx, HT1080NT lethal, IL1B secr inh)
N#CCCCN1C(=O)C(=C(C#N)C#N)c2ccccc21	TDP1 cell noCPT inconclusive, TDP1 cell CPT 16.4µM
CN(c1nc2c(c(=O)n(C)c(=O)n2C)n1CC(=O)c1ccccc1)C1CCCCC1	TDP1 cell noCPT 23µM, ELG1 repair inh inconclusive, TDP1 cell CPT inconclusive
CC(C)C[C@H]1CNC(=O)C(=O)N1C[C@@H]1CCCN1C[C@H](Cc1ccccc1)N1C[C@H](Cc2ccccc2)N(CCc2ccccc2)C(=O)C1=O	TDP1 cell noCPT inconclusive, TDP1 cell CPT inconclusive, IL1B secr inh inconclusive (no result: ELG1 repair inh)
COc1ccccc1OCCN1CSC(=S)N(C)C1	TDP1 cell noCPT 1.8µM, ELG1 repair inh inconclusive, TDP1 cell CPT 1.2µM, HT1080 IDH1KD tx 7.3µM, HT1080NT lethal 9.2µM, IL1B secr inh -107
COc1ccc(/C=N\NC(=O)c2ccccc2Cl)cc1COc1c(F)c(F)c(F)c(F)c1F	HT1080 IDH1KD tx inconclusive
CC(C)C(=O)Nc1nc2cc3c(cc2s1)OCO3	TDP1 cell noCPT 4.6µM, ELG1 repair inh inconclusive, TDP1 cell CPT 5.2µM
CC1=CC(c2ccc(Cl)cc2)n2nc(NC(=O)CCCC(=O)O)nc2N1 (stereo unspecified)	none
COc1ccc(-c2nc(Cn3c(SCc4ccc(C)cc4)nc4cccnc43)c(C)o2)cc1OC	TDP1 cell noCPT inconclusive, TDP1 cell CPT 5.17µM (no result: ELG1 repair inh, HT1080 IDH1KD tx, HT1080NT lethal, IL1B secr inh)
COc1ccc(N2CCN(C(=O)CC(C)S(=O)(=O)c3ccc4c(c3)NC(=O)CO4)CC2)cc1 (stereo unspecified)	TDP1 cell noCPT 13µM, ELG1 repair inh 13µM, TDP1 cell CPT 14.6µM
Cc1ccc(O)c(NC(=S)NC(=O)Cc2ccc(Cl)cc2)c1	TDP1 cell noCPT inconclusive, TDP1 cell CPT inconclusive, HT1080 IDH1KD tx inconclusive, HT1080NT lethal inconclusive
C/C(=N\NC(=O)c1nnn(-c2nonc2N)c1CSc1ccc(Cl)cc1)c1ccco1	ELG1 repair inh inconclusive
COc1ccc(-n2cc(CNCc3cnc4ccccn34)c(-c3cccc(F)c3)n2)cc1	TDP1 cell noCPT inconclusive, TDP1 cell CPT inconclusive, HT1080NT lethal inconclusive, IL1B secr inh -73.2
CCN1C(=O)[C@H]2[C@@H](c3ccc(OC)cc3)N[C@]3(CCCN(Cc4ccc(C(F)(F)F)cc4)C3=O)[C@H]2C1=O	TDP1 cell noCPT 18.4µM, TDP1 cell CPT inconclusive (no result: ELG1 repair inh)
COc1ccc(C(=O)N/N=C/c2ccc(OC)c(COc3ccc(F)cc3)c2)cc1	TDP1 cell noCPT inconclusive, ELG1 repair inh 14.6µM, TDP1 cell CPT inconclusive
CC(OC(=O)CCC(=O)N1CCN(S(=O)(=O)c2ccc3ccccc3c2)CC1)C(=O)NC(N)=O (stereo unspecified)	none
